Data as given in PubChem BioAssay AID624296 (National Center for Advancing Translational Sciences (NCATS), 2012).
Screen size: about 350,000 compounds; about 9,900 (2.8%) were called active. Where a call stands in place of a potency, no number is given. About 15% were inconclusive and are not listed. Calls follow the shape of the dose curve; as a rule, active = well fitted activation curve with a large enough effect; inconclusive = small, poorly fitted or top-dose-only effect; inactive = no such curve, though single readings can be large or run the other way. Many of the other results were omitted from the sample, so actives are more common in it than they were.
Potency is read from the fitted curve at half-maximal effect.

Assay: A quantitative high throughput screen for small molecules that induce DNA re-replication in MCF 10a normal breast cells. Also: nearly all actives have a fitted effect of over 50% in size.
Settings: MCF 10A DNA re-replication, Hoechst nuclear intensity, 48 h; series mostly up to 46.1 µM
For `COc1ccc(CCNC(=O)COC(=O)c2cc(=O)c3ccccc3o2)cc1`, the Potency was “inactive”.
In the case of `O=C(COC(=O)c1ccc(O)cc1O)c1ccc2c(c1)OCCO2`, the Potency is reported as “inactive”.
In the case of `N#CC(Cc1cc2ccccc2n1S(=O)(=O)c1ccccc1)OCc1ccccc1` (configuration not stated), the Potency is reported as “inactive”.
With `COc1cc(/C=C(\C#N)c2nc3ccccc3[nH]2)ccc1O` the Potency was “inactive”.
In the case of `COc1ccc2c(c1)C(=O)CC(c1ccccc1)O2` (configuration not stated), the Potency is reported as “inactive”.
For `CC(CC(=O)Nc1ccccc1)n1ccnc1` (configuration not stated), the Potency was 0.92 µM (active).
With `CCN(CC)CCCNC(=O)c1ccc2c(=O)n(Cc3ccc4c(c3)OCO4)c(=S)[nH]c2c1` the Potency was 23.1 µM (active).
In the case of `C[C@H](CO)N1C[C@H](C)[C@H](CN(C)CC2CC2)Oc2ccc(NC(=O)CCN3CCOCC3)cc2C1=O`, the Potency is reported as “inactive”.
For `CC(C)[C@@H](C(=O)OCC(=O)c1ccc2c(c1)NC(=O)CO2)N1C(=O)c2ccccc2C1=O`, the Potency was “inactive”.
For `O=C(Nc1cc(C(F)(F)F)ccc1Cl)C(=O)N1CCCCC1`, the Potency was “inactive”.
With `CCc1ccc(C(=O)C(C)OC(=O)CN2C(=O)NC3(CCCC3)C2=O)cc1` (configuration not stated) the Potency was “inactive”.
With `CCOC(=O)c1sc(=NC(=O)c2ccc(Br)cc2)n(C)c1C` the Potency was “inactive”.
With `CCOC(=O)C1=C(CC)Nc2ccccc2N=C1N` the Potency was “inactive”.
For `O=C(NCCSCc1ccccc1)c1ccc(Cl)c(S(=O)(=O)N2CCOCC2)c1`, the Potency was “inactive”.
In the case of `Cc1ccc(S(=O)(=O)CC(=O)Nc2nnc(C)s2)cc1`, the Potency is reported as “inactive”.
With `CC(=O)c1ccc(OCCN2CCOCC2)cc1` the Potency was “inactive”.
In the case of `CCCCSc1nc2ccccc2[nH]1`, the Potency is reported as “inactive”.
With `O=C(CCC(=O)N1CCN(S(=O)(=O)c2ccc(Cl)cc2)CC1)NCc1cccc(C(F)(F)F)c1` the Potency was “inactive”.
For `CCCCc1ccc(NS(=O)(=O)c2cccc(C(=O)N3CCCN(C)CC3)c2)cc1`, the Potency was “inactive”.
For `Cc1ccc(S(=O)(=O)Nc2nc(C)cc(N/N=C/c3ccc(O)cc3)n2)cc1`, the Potency was “inactive”.
In the case of `COc1ccc(NS(=O)(=O)c2cc(NC(=O)c3ccc(S(=O)(=O)N(C)C)cc3)ccc2N2CCOCC2)cc1`, the Potency is reported as “inactive”.
For `O=C1c2ccccc2C(=O)N1CCC#Cc1ccc2cc(C3(O)CCCCC3)oc(=O)c2c1`, the Potency was “inactive”.
In the case of `c1ccc(-c2c[nH]c(-c3ccccc3)c2)cc1`, the Potency is reported as “inactive”.
For `CCCCn1c(N)c(N(CCC(C)C)C(=O)COC(=O)c2ccc(CC)cc2)c(=O)[nH]c1=O`, the Potency was “inactive”.
For `COc1ccc(S(=O)(=O)N2CCOCC2)cc1NC(=O)CC1CC2CCC1C2` (configuration not stated), the Potency was “inactive”.
With `COc1ccc(/C=C/C(=O)OCC(=O)Nc2cccc(Oc3ccccc3)c2)c(OC)c1` the Potency was “inactive”.
For `NC(=O)c1c(NC(=O)c2ccccc2)sc2c1CCCC2`, the Potency was 18.4 µM (active).
With `O=C(c1cc(=O)c2ccccc2o1)N1CCN(c2ccccc2)CC1` the Potency was “inactive”.
With `O=S(=O)(c1ccc(SCc2ccc(Br)cc2)nc1)N1CCOCC1` the Potency was “inactive”.
With `CC(=O)NC(=O)c1ccccc1O` the Potency was “inactive”.
In the case of `N#Cc1c(-c2ccccc2)c(-c2ccccc2)n[nH]c1=O`, the Potency is reported as 2.59 µM (active).
In the case of `COc1ccc(C(=O)Nc2ccc(C3(C#N)CCCC3)cc2)cc1OC`, the Potency is reported as 20.6 µM (active).
With `CCOc1ccc(C(=O)NC2CCN(C(=O)Nc3ccccc3OC)CC2)cc1` the Potency was “inactive”.
In the case of `O=C(O)c1ccc(S(=O)(=O)c2ccccc2)s1`, the Potency is reported as “inactive”.
With `S=c1[nH]c(-c2cccs2)cn1-c1ccccc1` the Potency was “inactive”.
With `Cc1nnc(NC(=O)Nc2ccc(Cl)c(Cl)c2)s1` the Potency was “inactive”.
In the case of `O=c1[nH]c(NCCO)nnc1Cc1ccc(Cl)cc1`, the Potency is reported as “inactive”.
For `CSc1nc(N(C)NC(=O)c2cccc(C)c2)c2ccccc2n1`, the Potency was 0.231 µM (active).
For `CCCN=C1N(C)C[C@@H]2[C@@H]3C(=O)N(Cc4ccccc4)C(=O)[C@@H]3[C@](C)(C(=O)OC)N12`, the Potency was “inactive”.
In the case of `O=C(CCN1CCCCC1)N=Nc1c(O)[nH]c2ccccc12`, the Potency is reported as 3.66 µM (active).
For `CCOC(=O)C1=CN(Cc2ccc(Br)cc2)S(=O)(=O)NC1C` (configuration not stated), the Potency was “inactive”.
For `O=C(CSc1n[nH]c(=O)n1-c1ccccc1)Nc1ccccc1C(F)(F)F`, the Potency was “inactive”.
For `CC(/C=N/NC(=O)c1cc(-c2ccc3ccccc3c2)n[nH]1)=C\c1ccco1`, the Potency was 7.31 µM (active).
In the case of `CC1CCN(C(=O)c2ccc(S(=O)(=O)Cc3cc(F)ccc3F)c([N+](=O)[O-])c2)CC1`, the Potency is reported as 18.4 µM (active).
For `COCCCNC(=O)CC1C[C@H](C(=O)N2CCCCC2)[C@@]2(CCc3ccccc3)c3[nH]c4ccccc4c3CCN2C1=O` (some centres not stated), the Potency was “inactive”.
In the case of `COc1ccc(C2(CNC(=O)Cc3ccc(OC)c(OC)c3)CCCC2)cc1`, the Potency is reported as “inactive”.
With `Cc1ccc(NC(=O)NC2CCCCC2)cc1S(=O)(=O)N1CCOCC1` the Potency was “inactive”.
In the case of `NCCN1CCN2C(=O)CN(C(=O)c3ccccc3)CC12` (configuration not stated), the Potency is reported as “inactive”.
In the case of `O=S(=O)(Nc1ncnc2sccc12)c1cccc(F)c1`, the Potency is reported as “inactive”.
For `Cc1ccc2cc(/C=N/NC(=O)[C@@H]3CCCN3)c(Cl)nc2c1`, the Potency was “inactive”.
With `NS(=O)(=O)c1ccc(CNC(=O)c2cccc(S(=O)(=O)N3CCc4ccccc43)c2)cc1` the Potency was “inactive”.
With `O=C(NCCc1ccco1)c1ccc(OCc2cn3ccccc3n2)cc1` the Potency was “inactive”.
With `Nc1nnc2c(C(F)(F)F)nc3ccccc3n12` the Potency was “inactive”.
For `O=C(Nc1ccc(Br)cn1)c1ccc([N+](=O)[O-])o1`, the Potency was 4.11 µM (active).
In the case of `CCC1(CC)NC(=O)N(CC(=O)OCC(=O)c2cc(C)c(C)cc2C)C1=O`, the Potency is reported as “inactive”.
With `Cc1ccc(S(=O)(=O)N(C)C)cc1NC(=O)CN1c2cccc3cccc(c23)S1(=O)=O` the Potency was “inactive”.
In the case of `CCN(CC)CCNC(=O)c1ccc(NC(=O)c2cc(-c3ccncc3)nc3ccccc23)cc1`, the Potency is reported as “inactive”.
With `O=C(Nc1ccc(CN2CCOCC2)cc1)c1cc(Cl)ccc1Cl` the Potency was “inactive”.
With `COc1ccc2nc(N3CCCC(O)C3)c(C#N)cc2c1` (configuration not stated) the Potency was “inactive”.
With `O=C(CN1C(=O)C2C3CCC(C3)C2C1=O)Oc1ccc2ccccc2c1` (configuration not stated) the Potency was “inactive”.
With `COc1ccc(S(=O)(=O)Nc2ccc3oc(C)c(C(C)=O)c3c2)cc1` the Potency was 5.17 µM (active).
In the case of `Cc1ccc(S(=O)(=O)N/N=C\c2cc3c(cc2[N+](=O)[O-])OCO3)cc1`, the Potency is reported as 23.1 µM (active).
With `CCN(CC)S(=O)(=O)c1ccc(NC(=O)c2cccnc2Cl)c(NC(=O)c2cccnc2Cl)c1` the Potency was 18.4 µM (active).
For `COc1ccc([C@H]2CC(=O)C=C(c3ccc(CO)cc3)C2)cc1`, the Potency was “inactive”.
In the case of `COc1cc(C(=O)CCc2ccc3c(c2)OCO3)cc(OC)c1OC`, the Potency is reported as “inactive”.
In the case of `O=C(/C=C\c1ccc2c(c1)OCO2)NC1(C(=O)Nc2ccc3c(c2)OCCO3)CCCCC1`, the Potency is reported as “inactive”.
In the case of `CN(C)C(=O)CCc1ccc2c3c([nH]c2c1)[C@]1(CCC2CCCC2)[C@@H](C(=O)N2CCOCC2)C[C@H](CC(=O)NCc2ccco2)C(=O)N1CC3`, the Potency is reported as “inactive”.
For `CC(=NNC(=O)c1ccncc1)c1ccc(Cl)c(Cl)c1`, the Potency was “inactive”.
With `O=c1c(-c2ccccc2)coc2cc(O)ccc12` the Potency was “inactive”.
With `C=CC[C@H](CC(=O)NCCO)C(=O)N[C@@H](COC(=O)[C@@H](CC=C)Cc1ccc(F)cc1)Cc1c[nH]c2ccccc12` the Potency was “inactive”.
In the case of `O=C(Nc1cc(S(=O)(=O)N2CCCCC2)ccc1Cl)C1COc2ccccc2O1` (configuration not stated), the Potency is reported as “inactive”.
With `O=C(COC(=O)c1ccc(O)cc1O)NC(=O)c1ccccc1` the Potency was “inactive”.
With `COC1=NC2=NCCN2C(OC)=N1` the Potency was “inactive”.
With `COc1cc(/C=N/NC(=O)c2cc(-c3ccccc3C)nc3ccccc23)cc(OC)c1O` the Potency was “inactive”.
For `O=C(c1ccccc1)c1ccc(OCC(O)CN2CCCC2)cc1` (configuration not stated), the Potency was “inactive”.
With `COc1cccc(N(CC(=O)Nc2cccc(F)c2)S(C)(=O)=O)c1` the Potency was “inactive”.
In the case of `COc1cccc(CC(=O)Nc2nc(-c3ccc(OC)c(OC)c3)cs2)c1`, the Potency is reported as “inactive”.
For `COc1ccccc1N(CC(=O)Nc1c(C)n(C)n(-c2ccccc2)c1=O)S(=O)(=O)c1ccccc1`, the Potency was “inactive”.
With `Cc1c(NC(=O)CN(C)CC(=O)Nc2ccc(F)c(F)c2F)c(=O)n(-c2ccccc2)n1C` the Potency was “inactive”.
For `Cc1ccc(C(=O)/C=C/c2c(C)nn(-c3ccccc3)c2Cl)cc1`, the Potency was 16.4 µM (active).
In the case of `CCC1=NN2C(=N)/C(=C/c3cc(C)n(-c4ccccc4)c3C)C(=O)N=C2S1`, the Potency is reported as “inactive”.
In the case of `CC[C@]12c3[nH]c4cc(CCC(=O)N(C)C)ccc4c3CCN1C(=O)[C@@H](CC(=O)NCC13CC4CC(CC(C4)C1)C3)C[C@@H]2C(=O)N1CCN(C(=O)C2CC2)CC1`, the Potency is reported as “inactive”.
In the case of `Cc1ccc(OCCC(=O)Nc2ccc(S(=O)(=O)Nc3nccs3)cc2)cc1`, the Potency is reported as “inactive”.
In the case of `CN(C(=O)COC(=O)c1cc(=O)[nH]c2ccccc12)C1CCCCC1`, the Potency is reported as “inactive”.
With `Cc1cc(C(=O)N/N=C/c2ccccc2[N+](=O)[O-])c(C)o1` the Potency was “inactive”.
For `CCN(/N=C/c1ccc(N(C)C)cc1)c1nc2ccccc2[nH]1`, the Potency was 5.8 µM (active).
In the case of `Cc1c(C(=O)N2CCCc3ccccc32)sc2nc(-c3ccccc3)cn12`, the Potency is reported as “inactive”.
For `Cc1ccc(NC(=O)C/C(N)=N/O)cc1Cl`, the Potency was “inactive”.
In the case of `Cn1c(=O)[nH]c(=O)c2c1nc(Br)n2CCCCSc1nc2ccccc2o1`, the Potency is reported as 7.31 µM (active).
In the case of `COc1ccc(/C=N/S(=O)(=O)c2ccccc2)cc1OC`, the Potency is reported as “inactive”.
For `COCCCn1c(-c2cccs2)nc2nc3ccccc3nc21`, the Potency was 18.4 µM (active).
With `CC(C)Oc1ccc(CC(=O)NNC(=S)Nc2ccc(Br)cc2)cc1` the Potency was 16.4 µM (active).
With `Cc1cccc(NC(=O)/C=C/c2ccc3c(c2)OCO3)n1` the Potency was “inactive”.
In the case of `O=C1OCC2=C1C(c1ccc(Cl)cc1)c1cc3c(cc1O2)OCO3` (configuration not stated), the Potency is reported as “inactive”.
In the case of `CCC1(C)Cc2c(sc3nc(SC)[nH]c(=O)c23)CO1` (configuration not stated), the Potency is reported as “inactive”.
With `CCN(C(=O)CSc1cccc[n+]1[O-])c1ccccc1` the Potency was “inactive”.
With `O=C(N/N=C/c1sc(N2CCCCC2)nc1-c1cccs1)c1cccnc1` the Potency was 0.461 µM (active).
